# This is a sample that favours compounds with a hit; in the whole collection about 3.9% have one here.
# Bead autofluor: flagged as autofluorescent in microsphere protease counterscreen. 360,000 tested, 3.1% active. compound autofluorescence counterscreen, microsphere flow cytometry; stronger effect = higher value. fluorescence intensity (no concentration beside the values); in the data active = fluorescence intensity above about 16000; inconclusive = no clear call, values can overlap the other calls
# DUSP3 inh: VHR1 phosphatase inhibitors, primary screen, biochemical, absorbance, uHTS | inhibition, % at 13.3 µM | Dual specificity protein phosphatase 3 (Homo sapiens), P51452 | 290,000 tested, 0.52% active | AID 1654, 2009 | recombinant VHR phosphatase, pNPP absorbance; in the data active = inhibition above about 50%
# Target sequence (P51452 whole entry, looked up): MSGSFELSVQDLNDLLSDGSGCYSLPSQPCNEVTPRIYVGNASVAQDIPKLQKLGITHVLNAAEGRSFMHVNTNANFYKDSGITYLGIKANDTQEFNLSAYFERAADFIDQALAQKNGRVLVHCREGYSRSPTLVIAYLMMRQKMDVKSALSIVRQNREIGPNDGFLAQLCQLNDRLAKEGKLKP
# BoNT F protease: BoNT/F light chain protease inhibitors, primary screen, biochemical, flow cytometry, MLPCN library. Botulinum neurotoxin type F light chain protease (Clostridium botulinum). Multiplex microsphere protease cleavage assay. inhibition, % at 10 µM. 360,000 tested, 0.22% active. AID 588497, 2011; in the data active = inhibition above about 35%, passing the limit was not always enough; inconclusive = no clear call, values can overlap the other calls; also: plate controls were buffer without enzyme for full effect and enzyme alone for no effect
# 3CLpro inhibitor: SARS-CoV 3CLpro protease inhibitors, primary screen, biochemical, quenched FRET | Replicase polyprotein 1ab (Severe acute respiratory syndrome coronavirus), P0C6X7 | recombinant SARS-CoV 3CLpro, quenched FRET peptide cleavage | inhibition, % at 6 µM | 290,000 tested, 0.14% active | AID 1706, 2009; in the data active = inhibition above about 12%
# BoNT-A LC inh2: BoNT/A light chain protease inhibitors, primary screen, biochemical, flow cytometry, MLPCN library | Botulinum neurotoxin type A light chain protease (Clostridium botulinum A str. ATCC 3502) | multiplex microsphere protease substrate cleavage | inhibition, % at 10 µM | 360,000 tested, 0.17% active | AID 588499, 2011; also: plate controls were buffer without enzyme for full effect and enzyme alone for no effect
# Anthrax LF inh2: Bacillus anthracis LF protease inhibitors, primary screen, biochemical, multiplex microsphere, MLPCN library; inhibition, % at 10 µM; multiplex microsphere protease cleavage assay; Lethal factor (Bacillus anthracis), P15917; 360,000 tested, 0.12% active; also: plate controls were buffer without enzyme for full effect and enzyme alone for no effect
# * marks the source's active call; other numbers are inactive results; ? = inconclusive; / = no result shown. Rule as the data show it, unless noted: active = inhibition above about 30%; inconclusive = no clear call, values can overlap the other calls; inactive = below that.
SMILES,Bead autofluor,DUSP3 inh,BoNT F protease,3CLpro inhibitor,BoNT-A LC inh2,Anthrax LF inh2
COc1cc(C(=O)NCCC2=CCCCC2)cc(OC)c1OC,22928*,7,4,4,1,0
COC(=O)C1=C(NC(=O)c2cccc(OC)c2)CCS1,22750*,13,-2,5,-1,-2
O=S(=O)(c1cccs1)n1cccn1,3505,8,-8,3,0,-4
CCOC(=O)C1=CN(Cc2ccco2)S(=O)(=O)N(C)C1c1ccc2ccccc2c1 (stereo not given),3973,/,-4,/,0,-6
CC1=C(C)C(=O)N(CCC(=O)O)C1=O,20985*,36,4,-1,2,-16
c1ccc(CN2CCN(c3nc(-c4ccccn4)nc4ccccc34)CC2)cc1,3316,29,0,-8,-1,3
COc1ccc(S(=O)(=O)N2CCCC2CNC(=O)C(=O)NCc2ccccc2Cl)cc1 (stereo not given),5479,/,-3,/,-2,2
COC(=O)c1ccc2cc(OC)cc([N+](=O)[O-])c2n1,3664,/,-6,/,-1,2
C=C(C)CNC(=S)N/N=C(\C)c1ccc(-n2ccnc2)cc1,19874*,-6,-2,-3,-1,0
CCOc1ccc(NC(=O)CN2CCN(C3c4ccccc4-c4ccccc43)CC2)cc1,8568,5,-11,-4,-2,-2
CCOc1ccccc1C(=O)Nc1cc2c(cc1N1CCCC1)n(CC)c(=O)n2CC,4538,31,-3,-1,-2,-1
Cc1nc2cc(-c3cccs3)[nH]n2c(=O)c1C,17502*,/,5,1,4,-7
Cc1ccc2c(C)c(C(=O)N3CCCC(C(N)=O)C3)oc2c1C (stereo not given),5343,25,5,3,1,0
CCn1cc(C=C2C(=O)c3ccccc3C2=O)c2ccccc21,3399,-11,19,0,70*,34*
CCn1c(CSc2nc3ccccc3s2)nnc1SCC(=O)OC(C)(C)C,16941*,19,-6,2,-3,-2
FC(F)(F)c1ccc(Oc2ccc3c(C(F)(F)F)cc(C(F)(F)F)nc3n2)cc1,22830*,10,2,-8,1,0
COc1cccc(NC(=O)CN(C)C(=O)c2c(C)noc2C)c1,3915,/,-7,/,-1,-5
CCCc1c(O)nc(SCCN(CC)CC)[nH]c1=O,4692,48,-5,-1,-1,5
CN(/N=C/c1c[nH]c2ccccc12)c1cnn(-c2ccc(F)c(Cl)c2)c(=O)c1Cl,20923*,-15,0,-4,-1,-4
Cn1c(CN2CCCCC2)nc2cc(NC(=O)c3ccccc3Cl)ccc21,20760*,29,-4,-1,-2,-2
CCn1c(=S)[nH]c2cc(C(=O)OC)ccc2c1=O,6493,23,-2,-3,0,3
Cn1c(SCC(=O)N2CCN(c3ccccc3)CC2)nnc1-c1cc2ccccc2o1,16756*,20,-2,-1,-3,-10
O=C(CN1CCC(C(=O)c2cccc(Cl)c2)CC1)Nc1ccc(C(=O)O)cc1,3608,4,-5,5,0,-3
C=C(C)Cn1c2ccc(NC(=O)NCCc3ccccc3)cc2c(=O)n1C,3822,/,0,/,0,2
CC1=C(C(=O)OC2CCCC2)C(c2ccc(C)o2)C2=C(CC(c3cccs3)CC2=O)N1 (stereo not given),22029*,4,-3,2,-1,-5
SMILES,Bead autofluor,DUSP3 inh,BoNT F protease,3CLpro inhibitor,BoNT-A LC inh2,Anthrax LF inh2
CC(C)c1cc(C(=O)N2CCCC(C(=O)c3ccc4ccccc4c3)C2)on1 (stereo not given),4406,-4,-1,4,0,-5
Cc1cc(C)c(C(=O)NNC(=O)c2cccnc2)c(C)c1,6074,56*,2,-8,-2,-3
O=C(NCn1cnccc1=O)c1ccccc1,23239*,-2,0,-4,0,-4
CC(=O)c1cccc(OCC(O)CN2CCN(C(=O)c3ccco3)CC2)c1 (stereo not given),3602,7,-9,1,-3,-3
Cc1nnc(SC(C)C#N)n1-c1ccccc1 (stereo not given),4233,14,-4,0,-1,1
CC1=C(C#N)C(NC(=O)C2CCCCC2)(C(F)(F)F)C(=O)N1 (stereo not given),22461*,1,3,-3,0,-4
COc1ccccc1NC(=O)C1CCCN(S(=O)(=O)c2ccccc2)C1 (stereo not given),4784,17,0,5,-4,2
Cc1nc(-c2ccc(S(=O)(=O)Nc3ccc(Br)cc3F)cc2)co1,5391,-17,0,4,2,0
CCOc1ccc(C(=O)NCC(=O)N2CCc3ccccc3C2)cc1OCC,4285,20,-1,1,0,3
Cc1ccc2c(c1)CCCN2C(=O)c1c(C)noc1C,22666*,2,3,-1,2,-6
Cc1cccc(N2CCN(C(=O)CN3C(=O)NC4(CCCCCC4)C3=O)CC2)c1C,?,/,5,/,-2,0
CCCCNC(=O)c1sc2nc(C)cc(COC)c2c1-n1cccc1,16799*,24,-5,5,-2,-6
Cc1ccc(N(C(=O)c2ccco2)C(C(=O)NC2CCCC2)c2cccnc2)cc1C (stereo not given),3736,-15,2,4,1,-5
COc1ccc(N2C(=O)CC(=O)NC2=O)cc1,8548,8,7,1,1,4
Cc1noc(NS(=O)(=O)c2ccc(NC(=O)CSc3nc4c(cc3C#N)CCCCC4)cc2)c1C,24886*,18,-7,0,-3,-2
CCn1cc(/C=C(\NC(=O)c2ccc(OC)c(OC)c2)C(=O)N2CCN(C)CC2)c2ccccc21,4968,57*,2,-3,1,-2
CCCCSc1nc(NCc2ccco2)c2c3c(sc2n1)COC(C)(C)C3,16223*,26,-3,5,0,-2
Cc1cccc(N2CCN(C(=O)c3cn(C)c(=O)c4c3c3ccccc3n4C)CC2)c1C,23203*,4,0,1,0,-3
Nc1nc(-c2cccnc2)nn1C(=O)Cc1ccccc1,22678*,-2,-2,-6,0,-2
O=C(Nc1nc2c(s1)CN(Cc1ccccc1)CC2)C1CCC1,6373,-5,-3,-4,12,5
Cc1ccc(/C=N/NS(=O)(=O)c2ccc([N+](=O)[O-])cc2)o1,1924,-15,1,-3,0,-2
CC(C)(C)OC(=O)N1CCC(NC(=O)c2nc[nH]c2C(=O)NCC(=O)OCc2ccccc2)CC1,2905,17,1,2,0,3

# High-throughput results from PubChem.
